The full data set covers some 7,900 targets. This sample favours those with a hit. About 0.6% of all pairs of compound and target were hits. Unmarked numbers belong to inactive results.
Legend:
Test in all cases: log2 fold change, soluble protein after heating vs DMSO (PISA); higher = thermal stabilisation; K562 cells, 10 uM, 30 min; active = over 0.2 and 3.5 SD of the protein, either way, in both replicates (recomputed)
[1] = compound: COC1=CC=C(C=C1)CN2C=CC3=C2C=C(C=C3)C(=O)NO
Method in brief: (§1)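 Soluble protein was defined as the supernatant after 21,000xg for 90 min. It came from K562 cells at 2×10^6 cells/mL given 10 μM compound for 30 min, heated in aliquots for 3 min across 48°C-58°C, pooled, and extracted in PBS with 0.5% NP-40 at 4°C, and was quantified by TMTpro 16plex LC-MS/MS with equalised channel sums. Thermal stability against control samples, from duplicates, is reported as log2 fold change.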

filanesib = compound: CON(C)C(=O)N1N=C(c2cc(F)ccc2F)S[C@@]1(CCCN)c1ccccc1 [filanesib]
Method in brief: as §1

zotarolimus = compound: CO[C@H]1C[C@@H]2CC[C@@H](C)[C@@](O)(O2)C(=O)C(=O)N2CCCC[C@H]2C(=O)O[C@H]([C@H](C)C[C@@H]2CC[C@H](n3cnnn3)[C@H](OC)C2)CC(=O)[C@H](C)/C=C(\C)[C@@H](O)[C@@H](OC)C(=O)[C@H](C)C[C@H](C)/C=C/C=C/C=C/1C [zotarolimus]
Method in brief: as §1

idasanutlin = compound: COc1cc(C(=O)O)ccc1NC(=O)[C@@H]1N[C@@H](CC(C)(C)C)[C@](C#N)(c2ccc(Cl)cc2F)[C@H]1c1cccc(Cl)c1F [idasanutlin]
Method in brief: as §1

[2] = compound: COc1cc2nc(-c3cc(F)ccc3O)nc(N[C@@H]3CNC[C@H]3C(C)(C)O)c2cc1OC
Method in brief: as §1

gefitinib = compound: COc1cc2ncnc(Nc3ccc(F)c(Cl)c3)c2cc1OCCCN1CCOCC1 [gefitinib]
Method in brief: as §1

lapatinib = compound: CS(=O)(=O)CCNCc1ccc(-c2ccc3ncnc(Nc4ccc(OCc5cccc(F)c5)c(Cl)c4)c3c2)o1 [lapatinib]
Method in brief: as §1

alisertib = compound: COc1cc(Nc2ncc3c(n2)-c2ccc(Cl)cc2C(c2c(F)cccc2OC)=NC3)ccc1C(=O)O [alisertib]
Method in brief: as §1

[3] = compound: COc1cccc2cc(-c3nc([C@H]4CC[C@H](C(=O)O)CC4)n4ncnc(N)c34)[nH]c12
Method in brief: as §1

pictilisib = compound: CS(=O)(=O)N1CCN(Cc2cc3nc(-c4cccc5[nH]ncc45)nc(N4CCOCC4)c3s2)CC1 [pictilisib]
Method in brief: as §1

UniProt Q9C037, sequence (Q9C037 whole entry, looked up): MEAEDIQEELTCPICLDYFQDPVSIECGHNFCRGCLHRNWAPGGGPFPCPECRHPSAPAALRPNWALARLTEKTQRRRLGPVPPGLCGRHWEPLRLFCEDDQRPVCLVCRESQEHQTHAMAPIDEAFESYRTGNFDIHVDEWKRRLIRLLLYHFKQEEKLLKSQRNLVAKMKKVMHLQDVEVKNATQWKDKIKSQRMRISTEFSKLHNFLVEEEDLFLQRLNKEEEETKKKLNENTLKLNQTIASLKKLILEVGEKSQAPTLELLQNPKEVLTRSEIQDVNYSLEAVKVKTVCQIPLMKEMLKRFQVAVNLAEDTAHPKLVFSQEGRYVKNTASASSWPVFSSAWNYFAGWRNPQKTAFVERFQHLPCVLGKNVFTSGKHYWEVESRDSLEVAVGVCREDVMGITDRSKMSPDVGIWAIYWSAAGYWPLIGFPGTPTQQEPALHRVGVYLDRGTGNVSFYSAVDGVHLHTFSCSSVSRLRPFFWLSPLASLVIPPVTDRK
UniProt O60763, sequence (O60763 whole entry, looked up): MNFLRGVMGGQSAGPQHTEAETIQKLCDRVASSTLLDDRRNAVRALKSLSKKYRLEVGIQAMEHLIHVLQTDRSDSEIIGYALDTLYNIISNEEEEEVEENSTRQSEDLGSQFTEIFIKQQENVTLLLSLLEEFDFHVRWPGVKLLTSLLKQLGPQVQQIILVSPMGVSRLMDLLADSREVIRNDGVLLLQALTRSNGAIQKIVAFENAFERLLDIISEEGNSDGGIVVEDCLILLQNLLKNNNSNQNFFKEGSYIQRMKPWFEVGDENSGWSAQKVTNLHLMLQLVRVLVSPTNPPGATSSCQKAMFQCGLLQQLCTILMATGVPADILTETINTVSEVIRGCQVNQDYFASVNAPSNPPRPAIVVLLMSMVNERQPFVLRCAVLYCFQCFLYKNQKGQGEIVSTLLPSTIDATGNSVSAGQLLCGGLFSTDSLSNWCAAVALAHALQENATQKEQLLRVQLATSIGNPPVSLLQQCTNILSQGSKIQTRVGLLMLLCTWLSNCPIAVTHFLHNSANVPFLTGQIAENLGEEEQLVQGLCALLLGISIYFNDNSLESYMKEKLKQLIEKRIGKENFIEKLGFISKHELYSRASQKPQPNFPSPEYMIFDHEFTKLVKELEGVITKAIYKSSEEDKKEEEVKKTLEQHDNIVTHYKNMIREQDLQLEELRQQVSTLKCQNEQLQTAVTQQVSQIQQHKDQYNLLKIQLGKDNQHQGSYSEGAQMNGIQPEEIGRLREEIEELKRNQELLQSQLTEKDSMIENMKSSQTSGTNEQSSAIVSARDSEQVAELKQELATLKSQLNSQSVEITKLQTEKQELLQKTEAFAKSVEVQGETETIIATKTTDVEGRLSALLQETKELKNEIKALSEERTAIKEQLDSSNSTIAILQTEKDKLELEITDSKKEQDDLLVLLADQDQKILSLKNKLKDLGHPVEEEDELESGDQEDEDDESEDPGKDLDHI
UniProt P30291, sequence (P30291 whole entry, looked up): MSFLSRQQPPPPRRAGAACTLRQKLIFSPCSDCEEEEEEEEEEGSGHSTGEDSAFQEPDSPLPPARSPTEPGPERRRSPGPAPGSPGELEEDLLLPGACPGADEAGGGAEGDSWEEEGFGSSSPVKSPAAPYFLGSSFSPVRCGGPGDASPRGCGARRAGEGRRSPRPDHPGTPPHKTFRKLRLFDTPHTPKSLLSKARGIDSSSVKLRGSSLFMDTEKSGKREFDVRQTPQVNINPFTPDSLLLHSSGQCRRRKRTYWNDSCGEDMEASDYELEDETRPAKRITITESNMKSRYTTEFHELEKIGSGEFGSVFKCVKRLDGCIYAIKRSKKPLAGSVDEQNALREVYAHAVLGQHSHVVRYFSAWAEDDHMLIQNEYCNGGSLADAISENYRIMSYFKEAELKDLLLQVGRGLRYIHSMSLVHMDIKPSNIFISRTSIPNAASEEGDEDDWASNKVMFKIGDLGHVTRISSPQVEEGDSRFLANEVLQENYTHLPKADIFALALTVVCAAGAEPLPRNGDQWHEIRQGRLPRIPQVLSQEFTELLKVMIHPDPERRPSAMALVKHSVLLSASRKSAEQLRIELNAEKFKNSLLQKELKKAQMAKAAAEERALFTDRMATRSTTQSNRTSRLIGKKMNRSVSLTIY
UniProt Q5BJH2, sequence (Q5BJH2 whole entry, looked up): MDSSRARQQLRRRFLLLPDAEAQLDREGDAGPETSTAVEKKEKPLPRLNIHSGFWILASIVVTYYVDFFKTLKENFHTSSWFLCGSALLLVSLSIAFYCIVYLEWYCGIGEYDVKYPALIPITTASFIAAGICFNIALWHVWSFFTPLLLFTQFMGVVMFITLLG
UniProt P21796, sequence (P21796 whole entry, looked up): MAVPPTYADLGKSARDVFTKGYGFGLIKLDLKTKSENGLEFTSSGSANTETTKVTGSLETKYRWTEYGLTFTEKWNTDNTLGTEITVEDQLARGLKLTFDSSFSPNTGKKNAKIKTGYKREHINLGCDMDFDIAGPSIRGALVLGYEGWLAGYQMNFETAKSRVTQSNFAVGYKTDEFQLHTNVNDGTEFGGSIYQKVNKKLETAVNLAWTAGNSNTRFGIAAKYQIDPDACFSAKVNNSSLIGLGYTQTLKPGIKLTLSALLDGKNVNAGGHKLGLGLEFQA
UniProt Q9HAD4, sequence (Q9HAD4 whole entry, looked up): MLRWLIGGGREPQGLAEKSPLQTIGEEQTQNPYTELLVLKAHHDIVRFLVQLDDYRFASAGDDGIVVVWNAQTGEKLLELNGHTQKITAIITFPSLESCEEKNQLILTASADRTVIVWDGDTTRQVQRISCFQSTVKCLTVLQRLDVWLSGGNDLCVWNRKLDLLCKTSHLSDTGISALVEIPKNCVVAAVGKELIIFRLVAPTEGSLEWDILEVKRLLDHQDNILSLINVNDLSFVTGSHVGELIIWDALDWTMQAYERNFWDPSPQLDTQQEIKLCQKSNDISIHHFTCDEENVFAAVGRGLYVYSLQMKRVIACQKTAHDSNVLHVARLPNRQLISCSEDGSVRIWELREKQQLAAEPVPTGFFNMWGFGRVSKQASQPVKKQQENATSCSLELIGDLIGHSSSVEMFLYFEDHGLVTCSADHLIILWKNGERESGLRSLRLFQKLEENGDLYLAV
UniProt Q9BVJ6, sequence (Q9BVJ6 whole entry, looked up): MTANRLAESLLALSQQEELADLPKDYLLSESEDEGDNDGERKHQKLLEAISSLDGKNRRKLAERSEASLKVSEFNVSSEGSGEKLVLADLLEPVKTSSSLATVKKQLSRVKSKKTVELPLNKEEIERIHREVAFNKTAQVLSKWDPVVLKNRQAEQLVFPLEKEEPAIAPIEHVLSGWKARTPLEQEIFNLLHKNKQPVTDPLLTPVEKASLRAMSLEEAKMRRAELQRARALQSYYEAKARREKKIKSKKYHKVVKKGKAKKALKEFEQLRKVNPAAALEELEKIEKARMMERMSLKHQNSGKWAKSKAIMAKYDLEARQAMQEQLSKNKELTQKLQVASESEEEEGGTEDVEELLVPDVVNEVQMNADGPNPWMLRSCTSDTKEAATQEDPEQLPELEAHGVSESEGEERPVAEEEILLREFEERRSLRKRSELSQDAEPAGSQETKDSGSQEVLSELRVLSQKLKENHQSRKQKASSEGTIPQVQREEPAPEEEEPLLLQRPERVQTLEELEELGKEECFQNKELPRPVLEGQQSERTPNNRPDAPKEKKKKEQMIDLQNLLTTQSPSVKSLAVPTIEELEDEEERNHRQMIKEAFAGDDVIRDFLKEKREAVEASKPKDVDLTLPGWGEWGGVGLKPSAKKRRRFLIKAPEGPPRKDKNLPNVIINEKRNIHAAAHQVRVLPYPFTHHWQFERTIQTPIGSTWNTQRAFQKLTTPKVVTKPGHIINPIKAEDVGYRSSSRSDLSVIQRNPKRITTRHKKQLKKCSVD
UniProt Q9Y5K5, sequence (Q9Y5K5 whole entry, looked up): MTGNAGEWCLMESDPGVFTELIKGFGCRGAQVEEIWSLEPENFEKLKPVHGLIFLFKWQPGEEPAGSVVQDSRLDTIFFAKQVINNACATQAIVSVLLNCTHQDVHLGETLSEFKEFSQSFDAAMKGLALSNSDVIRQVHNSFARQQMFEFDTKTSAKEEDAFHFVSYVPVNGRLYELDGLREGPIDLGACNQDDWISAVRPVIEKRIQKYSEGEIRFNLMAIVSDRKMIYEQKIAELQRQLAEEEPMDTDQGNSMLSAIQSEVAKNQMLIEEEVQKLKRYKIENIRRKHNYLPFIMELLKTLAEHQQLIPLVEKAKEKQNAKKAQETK
UniProt Q86WV6, sequence (Q86WV6 whole entry, looked up): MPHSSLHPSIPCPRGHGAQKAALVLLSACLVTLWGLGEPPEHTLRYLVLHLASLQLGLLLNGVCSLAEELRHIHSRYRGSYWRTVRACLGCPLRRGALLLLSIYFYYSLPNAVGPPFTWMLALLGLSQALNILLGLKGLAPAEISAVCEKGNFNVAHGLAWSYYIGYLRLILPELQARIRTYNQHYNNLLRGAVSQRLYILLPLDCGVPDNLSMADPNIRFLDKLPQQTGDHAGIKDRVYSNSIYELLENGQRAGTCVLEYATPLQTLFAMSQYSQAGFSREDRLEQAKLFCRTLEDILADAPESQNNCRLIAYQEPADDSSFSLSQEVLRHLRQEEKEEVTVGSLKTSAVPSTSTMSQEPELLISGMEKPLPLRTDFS
UniProt Q16763, sequence (Q16763 whole entry, looked up): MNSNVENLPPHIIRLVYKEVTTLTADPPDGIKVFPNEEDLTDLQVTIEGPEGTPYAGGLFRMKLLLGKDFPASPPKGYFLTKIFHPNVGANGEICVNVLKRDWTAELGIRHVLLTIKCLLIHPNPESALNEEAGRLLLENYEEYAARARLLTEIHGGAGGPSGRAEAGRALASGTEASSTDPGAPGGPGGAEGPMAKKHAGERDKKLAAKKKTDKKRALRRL

| Target | log2 fold change [1] | log2 fold change (filanesib) | log2 fold change (zotarolimus) | log2 fold change (idasanutlin) | log2 fold change [2] | log2 fold change (gefitinib) | log2 fold change (lapatinib) | log2 fold change (alisertib) | log2 fold change [3] | log2 fold change (pictilisib) |
| --- | --- | --- | --- | --- | --- | --- | --- | --- | --- | --- |
| UBE3B (UniProt Q7Z3V4) | 0.03 | 0.058 | 0.086 | 0.065 | 0.247 | -0.037 | 0.212 |  |  |  |
| VPS33B (UniProt Q9H267) | 0.027 | 0.011 | 0.026 | -0.036 | -0.046 | 0.118 | 0.011 | -0.116 | -0.147 | -0.035 |
| WEE1 (UniProt P30291) | -0.157 | 0.217 | -0.068 | 0.356 | 0.039 | -0.083 | 0.125 | -0.322 | -0.615 | -0.095 |
| VPS33A (UniProt Q96AX1) | 0.018 | -0.096 | 0.033 | -0.039 | 0.014 | -0.033 | 0.015 | -0.037 | -0.039 | -0.083 |
| UCHL5 (UniProt Q9Y5K5) | 0.023 | -0.035 | 0.026 | -0.044 | 0.04 | 0.008 | -0.023 | -0.048 | -0.031 | 0.012 |
| VDAC1 (UniProt P21796) | 0 | -0.036 | -0.01 | -0.004 | -0.023 | -0.007 | 0 | -0.033 | 0.052 | 0.002 |
| VPS16 (UniProt Q9H269) | 0.018 | -0.093 | 0.033 | -0.065 | -0.009 | -0.1 | -0.006 | -0.056 | -0.017 | -0.044 |
| TUBA4A (UniProt P68366) | 0.032 | -0.108 | 0.044 | -0.108 | -0.043 | 0.019 | 0.04 | -0.027 | 0.071 | 0.04 |
| WDR41 (UniProt Q9HAD4) | 0.025 | -0.154 | -0.007 | -0.031 | -0.254 | -0.002 | 0.049 | -0.072 | 0.014 | -0.056 |
| UTP14A (UniProt Q9BVJ6) | -0.114 | 0.336 | -0.022 | 0.161 | -0.111 | -0.062 | 0.156 | -0.077 | -0.138 | -0.174 |
| UBA52 (UniProt P62987) | 0 | 0.519 | -0.171 | 0.308 | -0.203 |  | 0.141 | -0.131 | -0.275 | -0.177 |
| UBA6 | 0.021 | -0.01 | 0.051 | -0.016 | -0.031 | 0.029 | 0.022 | -0.04 | -0.069 | 0.004 |
| USO1 isoform 2 (UniProt O60763) | 0.009 | -0.054 | 0.034 | -0.054 | -0.031 | 0.003 | 0.016 | -0.037 | 0.01 | 0.014 |
| VARS2, A0A0G2JL52 | 0.061 | -0.078 | 0.001 | -0.04 | -0.017 | -0.009 | 0.022 | -0.01 | 0.064 | 0.024 |
| TMEM173 (UniProt Q86WV6) | -0.177 | 0.007 | 0.025 | -0.209 | 0.034 | -0.013 | -0.062 | -0.073 | -0.008 | -0.037 |
| UFD1 isoform 1 (UniProt Q92890) | 0.225 (active) | -0.033 | -0.028 | -0.043 | -0.052 | -0.001 | 0.018 | -0.023 | 0.033 | -0.037 |

| Target | log2 fold change [1] | log2 fold change (filanesib) | log2 fold change (zotarolimus) | log2 fold change (idasanutlin) | log2 fold change [2] | log2 fold change (gefitinib) | log2 fold change (lapatinib) | log2 fold change (alisertib) | log2 fold change [3] | log2 fold change (pictilisib) |
| --- | --- | --- | --- | --- | --- | --- | --- | --- | --- | --- |
| TRMT10C (UniProt Q7L0Y3) | -0.045 | -0.031 | 0.016 | -0.107 | 0.018 | 0.039 | -0.033 | -0.033 | 0.005 | 0.007 |
| TMEM128 (UniProt Q5BJH2) | -0.065 | 0.152 | -0.181 | 0.035 | 0.025 | 0.076 | -0.068 |  |  |  |
| XRCC1 (UniProt P18887) | -0.129 | 0.088 | -0.018 | -0.045 |  |  |  |  |  | -0.065 |
| TTI1 (UniProt O43156) | -0.031 | 0.081 | 0.091 | -0.097 | 0.02 | -0.057 | -0.008 | -0.112 | -0.019 | 0.049 |
| UBE2S (UniProt Q16763) | 0.003 | 0.01 | 0.045 | -0.05 | 0.053 | -0.009 | -0.035 | 0.015 | 0.001 | 0.058 |
| TSC2 (UniProt P49815) | 0.361 | 0.198 | -0.181 | 0.017 | -0.039 |  | 0.135 | 0.195 | 0.139 | 0.076 |
| TRAPPC13 isoform 5 (UniProt A5PLN9) | 0.094 | 0.052 | 0.045 | -0.016 | 0.009 | 0.005 | 0.116 | -0.123 | -0.046 | 0.015 |
| VPS13B (UniProt Q7Z7G8) | 0.019 | -0.11 | -0.007 | 0.025 | -0.111 | 0.019 | -0.018 | 0.07 | 0.07 | 0.057 |
| TUT4 (UniProt Q5TAX3) | -0.265 | 0.092 | -0.237 |  | 0.158 | 0.051 | 0.021 | -0.02 | -0.025 | 0.009 |
| VTA1 (UniProt Q9NP79) | -0.01 | -0.033 | 0.044 | -0.094 | 0.056 | -0.003 | -0.014 | -0.014 | -0.008 | 0.006 |
| WDR37 isoform 2 (UniProt Q9Y2I8) | 0.033 | 0.117 | -0.063 | 0.081 | 0.034 | -0.006 | 0.035 | -0.018 | -0.029 | 0.046 |
| TRIM4 (UniProt Q9C037) | -0.066 | 0.003 | 0.056 | -0.208 | 0.129 | -0.155 | -0.011 | -0.088 | -0.137 | 0.202 |
| UBIAD1 (UniProt Q9Y5Z9) | -0.063 | -0.038 | -0.246 | -0.039 | -0.008 | 0.077 | 0.082 | -0.054 | 0.013 | 0.103 |
| TMEM184C (UniProt Q9NVA4) | -0.006 | 0.162 | -0.11 | -0.112 |  | -0.043 |  | 0.059 | 0.077 | 0.162 |
| TOM1 (UniProt O60784) | 0.078 | -0.061 |  |  |  |  |  | 0.103 | 0.094 | 0.171 |
| TUBA4A (UniProt C9JJQ8) | 0.083 | 0.016 | -0.041 |  | 0.052 |  | 0.018 |  |  |  |

— the supplement of paper PMC10849652
